High-throughput results deposited in PubChem BioAssay by SRMLSC.
Spn PMK inh = S. pneumoniae PMK inhibition. 65,000 tested, 0.49% active. purified PMK, PK/LDH-coupled NADH absorbance 340 nm. inhibition, % at 10 µM;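 active means top-ranked compounds by inhibition in the single 10 µM screen, taking a fixed number of the strongest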
A340 absorber = compound absorbs light at 340 nm; compound absorbance at 340 nm, fold over control; fold change at 10 µM; 65,000 tested, under 10 active;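 active means at 10 µM dose, initial 340 nm absorbance at least 2 fold that of control wells; inactive means change under 2 fold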;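 further: initial absorbance extrapolated from kinetic A340 decline of NADH oxidation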
Fluor 339 460 = intrinsic fluorescence of library compounds, ex339/em460 – biochemical, MLSMR library, data from DPM-DC assay, artefact control, profiling panel. 65,000 tested, 5.5% active. fluorescence fold increase at 10 µM. compound autofluorescence, ex339/em460 nm, NADH buffer; active compounds read high; 1 = no-compound wells, NADH background;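 active means at 10 µM, mean starting fluorescence two-fold or more over control wells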;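 further: signal is the first read of a kinetic run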
Spn DPM-DC inh = S. pneumoniae DPM-DC inhibition. purified DPM-DC, PK/LDH coupled NADH fluorescence. calls only at 10 µM. 65,000 tested, 0.49% active;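 active means the 320 compounds with the highest percent inhibition in the single-dose primary screen, excluding strongly autofluorescent ones, cut at about 32% in these data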;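 further: kinetic rate of NADH fluorescence loss reporting ADP formed by the decarboxylase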
Spn MK inh = blocks S. pneumoniae mevalonate kinase; inhibition, % at 10 µM; AID 555; purified MK, PK/LDH-coupled NADH absorbance 340 nm; 65,000 tested, 0.48% active;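 active means ranked among the strongest by inhibition in the single 10 µM screen, a fixed top-ranked set picked for dose follow-up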
NADH coupling = inhibition of NAD/NADH coupling enzymes, library profiling. 65,000 tested, 0.02% active. IC50, µM (series often up to 10 µM). coupled PK/LDH NADH assays, four targets;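 active means single-dose screening hits from any of four coupled enzyme assays that gave an IC50 when retested across doses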;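 further: the DPM-DC format reads NADH fluorescence rather than 340 nm absorbance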
Hits are given with their value. Most compounds without a hit are left out; they make up all but 6.5% or so of the library.

How did Cc1cc2oc(C(=O)NC3CCS(=O)(=O)C3)c(C)c2cc1C (configuration not stated) do in these assays?
Spn PMK inh: inactive; A340 absorber: inactive; Fluor 339 460: inactive; Spn DPM-DC inh: inactive; Spn MK inh: inactive; NADH coupling: inactive

How did CCOC(=O)c1cccc(S(=O)(=O)N(CCO)Cc2cc3cc(OC)c(OC)cc3[nH]c2=O)c1 do in these assays?
Spn PMK inh: inactive; A340 absorber: inactive; Fluor 339 460: inactive; Spn DPM-DC inh: inactive; Spn MK inh: inactive; NADH coupling: inactive

How did COc1ccccc1N1C(=O)N(C(C)=O)C2C1Nc1ccccc1N2C (configuration not stated) do in these assays?
Spn PMK inh: inactive; A340 absorber: inactive; Fluor 339 460: inactive; Spn DPM-DC inh: inactive; Spn MK inh: inactive; NADH coupling: inactive

Results for O=C(NC1CCCCCCC1)c1ccccc1O ?
Spn PMK inh: inactive; A340 absorber: inactive; Fluor 339 460: 3; Spn DPM-DC inh: inactive; Spn MK inh: inactive; NADH coupling: inactive

Results for Cc1sc(NC(=O)CN2CCN(c3ccccn3)CC2)c(C#N)c1C ?
Spn PMK inh: inactive; A340 absorber: inactive; Fluor 339 460: inactive; Spn DPM-DC inh: inactive; Spn MK inh: inactive; NADH coupling: inactive

How did COC(=O)c1ccc2c(c1)N(C)CCS2 do in these assays?
Spn PMK inh: inactive; A340 absorber: inactive; Fluor 339 460: 2.09; Spn MK inh: inactive; NADH coupling: inactive

What do the screens show for `COc1ccc2c(c1)-c1ccccc1S(=O)(=O)N2C(C)=O`?
Spn PMK inh: inactive; A340 absorber: inactive; Fluor 339 460: 3.6; Spn DPM-DC inh: active; Spn MK inh: inactive; NADH coupling: inactive

Results for COc1ccc(-c2cn3cccnc3n2)cc1NC(=O)C1CC1 ?
Spn PMK inh: inactive; A340 absorber: inactive; Fluor 339 460: 3.23; Spn DPM-DC inh: inactive; Spn MK inh: inactive; NADH coupling: inactive

Results for Cc1cccn2c(=O)c3cc(C#N)c(=NC(=O)c4ccccc4)n(Cc4ccco4)c3nc12 ?
Spn PMK inh: inactive; A340 absorber: inactive; Fluor 339 460: 2.26; Spn MK inh: inactive; NADH coupling: inactive

What do the screens show for `COc1ccc(OC)c(NC2c3ncccc3C(=O)N2Cc2ccco2)c1` (configuration not stated)?
Spn PMK inh: inactive; A340 absorber: inactive; Fluor 339 460: inactive; Spn DPM-DC inh: inactive; Spn MK inh: inactive; NADH coupling: inactive

Results for CCOC(=O)c1c(C)oc2ccc(O)c(CN3CCCCC3)c12 ?
Spn PMK inh: inactive; A340 absorber: inactive; Fluor 339 460: inactive; Spn DPM-DC inh: inactive; Spn MK inh: inactive; NADH coupling: inactive

What do the screens show for `CCOC(=O)N1CCC(NC(=O)C2CCN(c3ccc(N4CCOCC4)nn3)CC2)CC1`?
Spn PMK inh: inactive; A340 absorber: inactive; Fluor 339 460: 4.9; Spn MK inh: inactive; NADH coupling: inactive

How did O=C(CCc1nc(-c2ccccc2F)no1)NCCc1ccccc1Cl do in these assays?
Spn PMK inh: inactive; A340 absorber: inactive; Fluor 339 460: inactive; Spn DPM-DC inh: inactive; Spn MK inh: inactive; NADH coupling: inactive

What do the screens show for `Cc1ccc(-n2nc3c(c2NC(=O)c2ccc(S(=O)(=O)N4CCOCC4)cc2)CSC3)c(C)c1`?
Spn PMK inh: inactive; A340 absorber: inactive; Fluor 339 460: inactive; Spn DPM-DC inh: inactive; Spn MK inh: inactive; NADH coupling: inactive

What do the screens show for `COc1cc2c(cc1NC(=O)CC1SC(N3CCCC3)=NC1=O)oc1ccccc12` (configuration not stated)?
Spn PMK inh: inactive; A340 absorber: inactive; Fluor 339 460: inactive; Spn DPM-DC inh: inactive; Spn MK inh: inactive; NADH coupling: inactive

How did Cn1c(=O)c2c(ncn2CCN(CCO)Cc2ccccc2)n(C)c1=O do in these assays?
Spn PMK inh: inactive; A340 absorber: inactive; Fluor 339 460: inactive; Spn DPM-DC inh: inactive; Spn MK inh: inactive; NADH coupling: inactive

Results for NC(=O)c1ccccc1N=Cc1ccccn1 ?
Spn PMK inh: inactive; A340 absorber: inactive; Fluor 339 460: 5; Spn MK inh: inactive; NADH coupling: inactive

What do the screens show for `Cc1cc(C(=O)CSc2nnc(-c3ccco3)o2)c(C)n1CC1COc2ccccc2O1` (configuration not stated)?
Spn PMK inh: inactive; A340 absorber: inactive; Fluor 339 460: inactive; Spn DPM-DC inh: inactive; Spn MK inh: inactive; NADH coupling: inactive

Results for Oc1oc(-c2ccco2)nc1C=Nc1cccc(Cl)c1 ?
Spn PMK inh: inactive; A340 absorber: inactive; Fluor 339 460: inactive; Spn DPM-DC inh: inactive; Spn MK inh: inactive; NADH coupling: inactive

What do the screens show for `CC(C)c1cc(NCCCN2CCOCC2)n2c(nc3ccccc32)c1C#N`?
Spn PMK inh: inactive; A340 absorber: inactive; Fluor 339 460: 2.3; Spn MK inh: inactive; NADH coupling: inactive

What do the screens show for `COc1ccccc1NC(=O)N(CCCN1CCOCC1)Cc1cc2cc3c(cc2[nH]c1=O)OCO3`?
Spn PMK inh: inactive; A340 absorber: inactive; Fluor 339 460: 3.49; Spn DPM-DC inh: inactive; Spn MK inh: inactive; NADH coupling: inactive

What do the screens show for `COC(=O)c1ccc(Sc2ccc(C)cc2)c(N)c1`?
Spn PMK inh: inactive; A340 absorber: inactive; Fluor 339 460: 3.1; Spn DPM-DC inh: inactive; Spn MK inh: inactive; NADH coupling: inactive

Results for COc1ccc(-c2nc(C#N)c(NCc3ccc(F)cc3)o2)cc1OC ?
Spn PMK inh: inactive; A340 absorber: inactive; Fluor 339 460: 3.9; Spn MK inh: inactive; NADH coupling: inactive

What do the screens show for `Nc1nnc(SCc2ccccc2F)n1-c1ccccc1`?
Spn PMK inh: inactive; A340 absorber: inactive; Fluor 339 460: inactive; Spn DPM-DC inh: inactive; Spn MK inh: inactive; NADH coupling: inactive

What do the screens show for `Cc1nc(SC2C=CS(=O)(=O)C2)n[nH]1` (configuration not stated)?
Spn PMK inh: 11; A340 absorber: inactive; Fluor 339 460: inactive; Spn DPM-DC inh: inactive; Spn MK inh: inactive; NADH coupling: inactive

How did Cc1nc(NCCO)c(C#N)c2c1COC(C)(C)C2 do in these assays?
Spn PMK inh: inactive; A340 absorber: inactive; Fluor 339 460: inactive; Spn MK inh: inactive; NADH coupling: inactive

How did CCCN(CCC)CCCNC(=O)c1cc2c(=O)n(C)c3ccccc3c2n1C do in these assays?
Spn PMK inh: inactive; A340 absorber: inactive; Fluor 339 460: inactive; Spn DPM-DC inh: inactive; Spn MK inh: inactive; NADH coupling: inactive

Results for Cc1ccc2c(n1)sc1c(N)ncnc12 ?
Spn PMK inh: inactive; A340 absorber: inactive; Fluor 339 460: 2.1; Spn DPM-DC inh: inactive; Spn MK inh: inactive; NADH coupling: inactive

What do the screens show for `O=C(NC1CCCCCC1)C1CC(=O)N(Cc2ccccc2)C1` (configuration not stated)?
Spn PMK inh: inactive; A340 absorber: inactive; Fluor 339 460: inactive; Spn DPM-DC inh: inactive; Spn MK inh: inactive; NADH coupling: inactive

Results for Cc1nnc(SCCN2CCOCC2)n1C ?
Spn PMK inh: inactive; A340 absorber: inactive; Fluor 339 460: inactive; Spn DPM-DC inh: inactive; Spn MK inh: 52; NADH coupling: inactive
